Results with a measured potency or affinity are listed apart. The source made the active and inactive calls.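 Rule for the calls: active = toxic compound whose fitted half-effect dose of signal loss is at most twice its top tested dose; inconclusive = flat fit losing 30 to 70% signal, or poor fit; inactive = the rest.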

The assay can be described thus: cytotoxicity in HeLa cells, dose response, cytotoxicity control, cell-based, plate reader, dry powder (AID 651946). Conditions: HeLa viability, ATP luminescence (CellTiter-Glo), 48 h; series mostly up to 26 µM; activity change, negative = cytotoxicity: at the top concentration. Background: ATP-based viability assays read luminescence as a measure of living cells.
For `c1ccc(-c2nnc(SCc3ccncc3)o2)cc1`, the “activity change, negative = cytotoxicity” value is 4.81% (inactive). Regarding `FC(F)(F)c1cccc(-c2nnc(SCc3ccccc3)o2)c1`, the “activity change, negative = cytotoxicity” value was 6.67% (inactive). To `Fc1ccc(Cn2cc(CSc3nnc(-c4ccc(F)cc4)o3)nn2)cc1` belongs -3.32% (inactive); to `Fc1ccc(-c2nnc(SCc3cn(Cc4ccccc4)nn3)o2)cc1`, 3.95% (inactive); to `N#Cc1ccc(CSc2nnc(-c3ccccc3)o2)cc1`, -5.77% (inactive).

As to `FC1(F)CCN(CCSc2nnc(-c3ccccc3)o2)CC1`, the “activity change, negative = cytotoxicity” value is 0.895% (inactive). For the molecule `Cc1ccc(-c2nnc(SCc3ccccc3)o2)cc1`, the “activity change, negative = cytotoxicity” value was 13.6% (inactive). Under `N#Cc1ccccc1CSc1nnc(-c2ccccc2)o1` stands 2.07% (inactive); under `Cc1nnc(SCc2ccccc2)o1`, -5.66% (inactive). To `O=S(Cc1cn(Cc2ccc(F)cc2)nn1)c1nnc(-c2ccc(Cl)cc2)o1` (configuration not stated) belongs -84.4% (inactive). Under `Fc1ccc(-c2nnc(SCc3ccccc3)o2)cc1` stands 12.4% (inactive); under `CCSc1nnc(-c2ccccc2)o1`, -0.855% (inactive); under `c1ccc(-c2nnc(SCCN3CCOCC3)o2)cc1`, -3.35% (inactive). As for `Cc1ccc(-c2nnc(SCc3ccccn3)o2)cc1`, the “activity change, negative = cytotoxicity” value is 1.8% (inactive). Under `c1ccc(-c2nnc(SCCN3CCN(c4ccccc4)CC3)o2)cc1` stands -6.89% (inactive); under `CS(=O)(=O)c1ccc(CSc2nnc(-c3ccccc3)o2)cc1`, 5.79% (inactive); under `COc1cccc(-c2nnc(SCc3ccccc3)o2)c1`, -3.27% (inactive).

For the molecule `Clc1ccccc1-c1nnc(SCc2ccccc2)o1`, the “activity change, negative = cytotoxicity” value is -12.7% (inactive). Under `COc1ccc(-c2nnc(SCc3ccccc3)o2)cc1` stands -3.91% (inactive). Under `Fc1ccccc1-c1nnc(SCc2ccccc2)o1` stands 2.75% (inactive). Take `Clc1cccc(-c2nnc(SCc3ccccc3)o2)c1`: the “activity change, negative = cytotoxicity” value was 5.52% (inactive). To `COc1ccc(CSc2nnc(-c3ccc(Cl)cc3)o2)nc1` belongs -4.32% (inactive); to `FC(F)(F)Oc1ccc(-c2nnc(SCc3ccccc3)o2)cc1`, 9.74% (inactive). To `Brc1ccc(CSc2nnc(-c3ccccc3)o2)cc1` belongs -1.08% (inactive); to `FC(F)(F)c1ccccc1-c1nnc(SCc2ccccc2)o1`, -7.47% (inactive); to `c1ccc(CSc2nnc(-c3ccco3)o2)cc1`, 9.18% (inactive). To `Fc1cccc(CSc2nnc(-c3ccccc3)o2)c1` belongs -0.479% (inactive). On to `c1ccc(CSc2nnc(-c3cccs3)o2)cc1`, for which the “activity change, negative = cytotoxicity” value is 2.53% (inactive). Consider `Fc1ccc(CSc2nnc(-c3ccc(Cl)cc3)o2)cc1`, for which the “activity change, negative = cytotoxicity” value is 1.58% (inactive). To `N#Cc1cccc(-c2nnc(SCc3ccccc3)o2)c1` belongs 22.6% (inactive); to `c1ccc(-c2nnc(SCCC3OCCCO3)o2)cc1`, 1.39% (inactive).

For `c1ccc(-n2cc(CSc3nnc(C4CCC4)o3)nn2)cc1`, the “activity change, negative = cytotoxicity” value is -13.6% (inactive). Under `c1ccc(-n2cc(CSc3nnc(C4CCCC4)o3)nn2)cc1` stands 0.271% (inactive); under `c1ccc(-c2nnc(SCCN3CCCC3)o2)cc1`, -0.13% (inactive); under `COc1ccc(-c2nnc(SCc3ccccn3)o2)cc1`, -23.8% (inactive). As to `Fc1ccc(Cn2cc(CSc3nnc(C4CCC4)o3)nn2)cc1`, the “activity change, negative = cytotoxicity” value is -6.56% (inactive). As for `FC(F)(F)c1ccc(-c2nnc(SCc3ccccc3)o2)cc1`, the “activity change, negative = cytotoxicity” value was 0.304% (inactive).
